Experimental data published in the supplement of paper PMC11172423.
Unmarked numbers belong to inactive results.

tested on: Madurella mycetomatis MM55; assay: growth relative to untreated control; higher = less inhibition, active = 20 or less; settings: 25 µM
Method: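 Hyphal fragments of M. mycetomatis MM55 or F. senegalensis CBS197.79 in RPMI 1640/MOPS were exposed to each MMV COVID Box or Global Health Priority Box compound at 100 or 25 µM for 7 days at 37 °C. Viability was read with MTS (490 nm, M. mycetomatis) or resazurin (600 nm, F. senegalensis), background-corrected with a medium-only control and expressed as % growth relative to the untreated growth control. Inhibition of more than 80% was taken as growth inhibition.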

| Structure (SMILES) | growth |
| --- | --- |
| C[C@@H]1O[C@@H](O[C@@H]2C=C3CC[C@@H]4[C@H](CC[C@]5(C)[C@@H](c6ccc(=O)oc6)CC[C@]45O)[C@@]3(C)CC2)[C@H](O)[C@H](O)[C@H]1O | 93.2% |
| CCN(Cc1ccc(Cl)nc1)/C(=C/[N+](=O)[O-])NC | 86.9% |
| CNC(=O)Oc1cccc2c1OC(C)(C)O2 | 95.6% |
| CN(C)[C@@H]1C(=O)C(C(N)=O)=C(O)[C@@]2(O)C(O)=C3C(=O)c4c(O)cccc4[C@@](C)(O)[C@H]3C[C@@H]12 | 102% |
| CNC(=O)c1cc(C#N)cc(C)c1NC(=O)c1cc(Br)nn1-c1ncccc1Cl | 69.7% |
| CC(C)(C#N)NC(=O)c1cc(Cl)cc(Cl)c1NC(=O)c1cc(Cl)nn1-c1ncccc1Cl | 104% |
| CC(C)=CC1C(C(=O)OC(C#N)c2cccc(Oc3ccccc3)c2)C1(C)C (stereo not given) | 83.3% |
| CC1(C)CNC(=NN=C(C=Cc2ccc(C(F)(F)F)cc2)C=Cc2ccc(C(F)(F)F)cc2)NC1 | 104% |
| COP(=S)(OC)Oc1ccc(Sc2ccc(OP(=S)(OC)OC)cc2)cc1 | 118% |
| CNCCn1c(Nc2cc(Cl)cc(C(F)(F)F)c2)nc2cnc(NC3CC(F)(F)C3)cc21 | 22.2% |
| COc1ccc(C[C@H]2NC[C@H](O)[C@H]2OC(C)=O)cc1 | 111% |
| CC1(Nc2ncc3nc(Nc4cc(Cl)cc(C(F)(F)F)c4)n(C4CCNC4)c3n2)CC1 (stereo not given) | 6.99% (active) |
| O=C(NC(=O)c1ccccc1Cl)Nc1ccc(OC(F)(F)F)cc1 | 106% |
| CNC(=O)Oc1ccccc1OC(C)C | 120% |
| O=[N+]([O-])/N=C1\NCCN1Cc1ccc(Cl)nc1 | 92.8% |
| CCN(CC)c1nc(C)cc(OP(=S)(OC)OC)n1 | 110% |
| NCCc1cn(S(=O)(=O)c2c(Cl)nc3sccn23)c2ccccc12 | 79.9% |
| CC[C@H]1CN2CCc3cc(OC)c(OC)cc3[C@@H]2C[C@@H]1C[C@H]1NCCc2cc(OC)c(OC)cc21 | 84.8% |
| N#CCNC(=O)c1cnccc1C(F)(F)F | 109% |
| CC(C)Nc1cc2c(cn1)nc(Nc1cc(Cl)cc(C(F)(F)F)c1)n2C1CCNC1 (stereo not given) | 7.15% (active) |

same assay, conditions: 100 µM

| Structure (SMILES) | growth |
| --- | --- |
| C[C@@H]1O[C@@H](O[C@@H]2C=C3CC[C@@H]4[C@H](CC[C@]5(C)[C@@H](c6ccc(=O)oc6)CC[C@]45O)[C@@]3(C)CC2)[C@H](O)[C@H](O)[C@H]1O | 82.8% |
| CCN(Cc1ccc(Cl)nc1)/C(=C/[N+](=O)[O-])NC | 132% |
| CNC(=O)Oc1cccc2c1OC(C)(C)O2 | 129% |
| CN(C)[C@@H]1C(=O)C(C(N)=O)=C(O)[C@@]2(O)C(O)=C3C(=O)c4c(O)cccc4[C@@](C)(O)[C@H]3C[C@@H]12 | 82.5% |
| CNC(=O)c1cc(C#N)cc(C)c1NC(=O)c1cc(Br)nn1-c1ncccc1Cl | 55.9% |
| CC(C)(C#N)NC(=O)c1cc(Cl)cc(Cl)c1NC(=O)c1cc(Cl)nn1-c1ncccc1Cl | 116% |
| CC(C)=CC1C(C(=O)OC(C#N)c2cccc(Oc3ccccc3)c2)C1(C)C (stereo not given) | 145% |
| CC1(C)CNC(=NN=C(C=Cc2ccc(C(F)(F)F)cc2)C=Cc2ccc(C(F)(F)F)cc2)NC1 | 106% |
| COP(=S)(OC)Oc1ccc(Sc2ccc(OP(=S)(OC)OC)cc2)cc1 | 118% |
| CNCCn1c(Nc2cc(Cl)cc(C(F)(F)F)c2)nc2cnc(NC3CC(F)(F)C3)cc21 | 6.62% (active) |
| COc1ccc(C[C@H]2NC[C@H](O)[C@H]2OC(C)=O)cc1 | 3.35% (active) |
| CC1(Nc2ncc3nc(Nc4cc(Cl)cc(C(F)(F)F)c4)n(C4CCNC4)c3n2)CC1 (stereo not given) | 6.62% (active) |
| O=C(NC(=O)c1ccccc1Cl)Nc1ccc(OC(F)(F)F)cc1 | 112% |
| CNC(=O)Oc1ccccc1OC(C)C | 129% |
| O=[N+]([O-])/N=C1\NCCN1Cc1ccc(Cl)nc1 | 98.3% |
| CCN(CC)c1nc(C)cc(OP(=S)(OC)OC)n1 | 99.4% |
| NCCc1cn(S(=O)(=O)c2c(Cl)nc3sccn23)c2ccccc12 | 2.9% (active) |
| CC[C@H]1CN2CCc3cc(OC)c(OC)cc3[C@@H]2C[C@@H]1C[C@H]1NCCc2cc(OC)c(OC)cc21 | 43.6% |
| N#CCNC(=O)c1cnccc1C(F)(F)F | 142% |
| CC(C)Nc1cc2c(cn1)nc(Nc1cc(Cl)cc(C(F)(F)F)c1)n2C1CCNC1 (stereo not given) | 6.36% (active) |
